Common to all, as to assay: DAPPL (digital affinity profiling via proximity ligation, sequencing); 10 mM Tris-HCl pH 7.5, 50 mM NaCl, 1 mM DTT, 4% glycerol, room temperature, 30 min; GST-TFs on glutathione beads, 16-mer random dsDNA library, 0.1% formaldehyde crosslink after washing; high values mean tight binding
One assay addresses T1, FEV (Homo sapiens, UniProt Q99581 1-238).
T1 sequence: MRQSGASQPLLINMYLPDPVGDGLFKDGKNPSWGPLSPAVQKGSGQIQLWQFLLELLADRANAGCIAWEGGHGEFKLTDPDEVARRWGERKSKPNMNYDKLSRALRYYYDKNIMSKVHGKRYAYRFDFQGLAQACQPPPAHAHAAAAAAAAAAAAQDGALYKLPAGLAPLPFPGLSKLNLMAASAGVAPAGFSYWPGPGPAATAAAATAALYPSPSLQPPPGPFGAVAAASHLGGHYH
Conditions: protein: recombinant; tags: N-terminal GST; dsDNA, one strand shown. Summed up:
(§1)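 Human transcription factors fused to GST were expressed in yeast, captured on glutathione beads, given DNA barcodes and pooled with a GST-only negative control. Pools were incubated with 200 nmole of a 16-mer random double-stranded DNA library in Tris/NaCl/DTT/glycerol buffer at room temperature for 30 min. They were then washed, crosslinked with 0.1% formaldehyde, proximity-ligated (BsaI/T4 ligase, 1 h, 37 °C), PCR-amplified and sequenced on an Illumina NextSeq500. Binding signal is each 6-mer's read frequency for a factor divided by its frequency for the GST control.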

A further assay has as its target ETV5 (Homo sapiens, UniProt P41161 1-510). Conditions: protein: recombinant; tags: N-terminal GST; dsDNA, one strand shown. Summed up: as §1
Another assay concerns the target HSF1 (Homo sapiens, UniProt Q00613 1-529). To be noted: protein: recombinant; tags: N-terminal GST; chain copies: 3; dsDNA, one strand shown. Summed up:
as §1

In another assay the target is T2, SPIC (Homo sapiens, UniProt Q8N5J4 1-248).
T2 sequence: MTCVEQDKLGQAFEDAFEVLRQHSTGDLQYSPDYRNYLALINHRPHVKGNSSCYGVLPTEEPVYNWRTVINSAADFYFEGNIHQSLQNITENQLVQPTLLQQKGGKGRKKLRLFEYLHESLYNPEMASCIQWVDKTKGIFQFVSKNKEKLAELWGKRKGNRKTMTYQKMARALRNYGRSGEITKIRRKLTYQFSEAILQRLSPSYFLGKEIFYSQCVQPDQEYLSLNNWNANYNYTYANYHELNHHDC
To be noted: protein: recombinant; tags: N-terminal GST; dsDNA, one strand shown. Summed up: as §1

The next assay has as its target ELF4 (Homo sapiens, UniProt Q99607 1-663). To be noted: protein: recombinant; tags: N-terminal GST; dsDNA, one strand shown. Summed up: as §1
In another assay the target is T3, ELK4 (Homo sapiens, UniProt P28324-2 1-405).
T3 sequence: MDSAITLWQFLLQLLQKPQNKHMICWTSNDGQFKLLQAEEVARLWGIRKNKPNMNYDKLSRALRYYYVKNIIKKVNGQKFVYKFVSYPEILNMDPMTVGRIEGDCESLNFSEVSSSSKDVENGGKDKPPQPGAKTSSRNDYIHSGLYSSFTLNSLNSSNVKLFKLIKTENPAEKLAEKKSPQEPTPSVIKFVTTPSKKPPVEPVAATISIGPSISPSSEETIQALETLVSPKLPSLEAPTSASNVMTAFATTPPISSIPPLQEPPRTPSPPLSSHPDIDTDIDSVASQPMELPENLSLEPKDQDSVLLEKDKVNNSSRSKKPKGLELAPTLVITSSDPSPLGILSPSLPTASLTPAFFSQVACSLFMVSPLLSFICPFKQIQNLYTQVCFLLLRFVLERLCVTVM
Conditions: protein: recombinant; tags: N-terminal GST; dsDNA, one strand shown. A digest of the protocol:
as §1

The next assay addresses T4, ETV2 (Homo sapiens, UniProt O00321 1-342).
T4 sequence: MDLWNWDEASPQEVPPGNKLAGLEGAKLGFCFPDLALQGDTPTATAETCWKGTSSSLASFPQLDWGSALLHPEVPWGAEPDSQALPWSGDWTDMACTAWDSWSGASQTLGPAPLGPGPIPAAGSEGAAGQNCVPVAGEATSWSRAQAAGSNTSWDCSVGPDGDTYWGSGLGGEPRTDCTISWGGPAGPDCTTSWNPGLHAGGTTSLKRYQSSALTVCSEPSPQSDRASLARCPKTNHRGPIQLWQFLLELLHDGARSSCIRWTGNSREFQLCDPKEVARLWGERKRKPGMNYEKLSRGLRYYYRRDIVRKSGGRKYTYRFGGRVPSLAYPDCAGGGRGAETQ
To be noted: protein: recombinant; tags: N-terminal GST; dsDNA, one strand shown. Summed up: as §1

Another assay concerns the target T5, ELF3 (Homo sapiens, UniProt P78545 1-371).
T5 sequence: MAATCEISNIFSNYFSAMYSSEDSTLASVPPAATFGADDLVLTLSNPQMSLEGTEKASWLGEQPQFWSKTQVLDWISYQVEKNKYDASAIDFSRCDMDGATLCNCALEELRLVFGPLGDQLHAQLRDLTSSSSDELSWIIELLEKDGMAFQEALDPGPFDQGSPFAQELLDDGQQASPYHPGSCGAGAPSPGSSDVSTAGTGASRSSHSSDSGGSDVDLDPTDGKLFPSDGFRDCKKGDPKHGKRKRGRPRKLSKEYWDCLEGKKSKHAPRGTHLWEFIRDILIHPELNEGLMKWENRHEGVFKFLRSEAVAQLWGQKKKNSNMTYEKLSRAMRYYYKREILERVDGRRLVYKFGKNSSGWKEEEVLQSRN
Conditions: protein: recombinant; tags: N-terminal GST; dsDNA, one strand shown. Summed up:
as §1

In another assay the target is CRX (Homo sapiens, UniProt O43186 1-299). Conditions: protein: recombinant; tags: N-terminal GST; dsDNA, one strand shown. Summed up:
as §1

A further assay addresses ETV1 (Homo sapiens, UniProt P50549 1-477). To be noted: protein: recombinant; tags: N-terminal GST; dsDNA, one strand shown. Summed up:
as §1

Another assay has as its target T6, ERF (Homo sapiens, UniProt P50548 1-548).
T6 sequence: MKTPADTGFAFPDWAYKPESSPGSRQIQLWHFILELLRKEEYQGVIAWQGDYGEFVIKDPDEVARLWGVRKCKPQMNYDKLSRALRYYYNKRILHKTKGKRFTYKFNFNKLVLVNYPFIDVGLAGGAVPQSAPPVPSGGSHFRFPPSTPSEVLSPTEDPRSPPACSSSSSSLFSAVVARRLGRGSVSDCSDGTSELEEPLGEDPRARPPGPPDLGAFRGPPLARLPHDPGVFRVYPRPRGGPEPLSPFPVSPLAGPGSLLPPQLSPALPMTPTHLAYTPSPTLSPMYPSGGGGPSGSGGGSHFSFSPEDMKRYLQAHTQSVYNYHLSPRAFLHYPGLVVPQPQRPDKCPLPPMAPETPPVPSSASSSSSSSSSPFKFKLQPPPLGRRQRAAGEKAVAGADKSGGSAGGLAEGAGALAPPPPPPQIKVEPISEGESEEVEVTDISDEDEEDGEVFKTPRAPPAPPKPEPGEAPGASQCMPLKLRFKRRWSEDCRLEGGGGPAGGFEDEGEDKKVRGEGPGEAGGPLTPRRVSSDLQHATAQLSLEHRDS
Conditions: protein: recombinant; tags: N-terminal GST; dsDNA, one strand shown. Summed up:
as §1

The target of another assay is T7, ETV3L (Homo sapiens, UniProt Q6ZN32 1-361).
T7 sequence: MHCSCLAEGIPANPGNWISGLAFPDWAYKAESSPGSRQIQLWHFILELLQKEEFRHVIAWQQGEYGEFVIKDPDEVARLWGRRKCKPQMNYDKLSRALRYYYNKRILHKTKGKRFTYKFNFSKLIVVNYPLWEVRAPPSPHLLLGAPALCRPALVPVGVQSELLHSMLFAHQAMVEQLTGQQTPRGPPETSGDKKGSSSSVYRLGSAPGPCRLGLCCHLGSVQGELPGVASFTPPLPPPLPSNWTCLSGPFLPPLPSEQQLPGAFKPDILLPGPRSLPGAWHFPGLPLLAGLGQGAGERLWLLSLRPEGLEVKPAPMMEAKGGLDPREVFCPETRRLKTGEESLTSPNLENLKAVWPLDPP
Conditions: protein: recombinant; tags: N-terminal GST; dsDNA, one strand shown. Summed up:
as §1

The target in the next assay is T8, ETS2 (Homo sapiens, UniProt P15036 1-469).
T8 sequence: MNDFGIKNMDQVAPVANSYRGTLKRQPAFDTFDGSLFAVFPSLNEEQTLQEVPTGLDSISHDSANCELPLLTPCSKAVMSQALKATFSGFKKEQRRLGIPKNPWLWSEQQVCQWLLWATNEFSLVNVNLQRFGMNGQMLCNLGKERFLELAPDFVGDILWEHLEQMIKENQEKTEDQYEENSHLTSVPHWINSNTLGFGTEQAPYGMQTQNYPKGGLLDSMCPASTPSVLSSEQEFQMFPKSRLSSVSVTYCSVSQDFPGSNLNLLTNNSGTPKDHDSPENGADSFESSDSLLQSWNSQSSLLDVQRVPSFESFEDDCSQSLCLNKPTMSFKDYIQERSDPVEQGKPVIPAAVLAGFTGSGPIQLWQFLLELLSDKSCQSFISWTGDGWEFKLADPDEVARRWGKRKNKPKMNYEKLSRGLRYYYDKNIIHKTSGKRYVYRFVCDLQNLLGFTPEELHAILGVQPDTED
Conditions: protein: recombinant; tags: N-terminal GST; dsDNA, one strand shown. A digest of the protocol: as §1

The next assay deals with T9, SPDEF (Homo sapiens, UniProt O95238 1-335).
T9 sequence: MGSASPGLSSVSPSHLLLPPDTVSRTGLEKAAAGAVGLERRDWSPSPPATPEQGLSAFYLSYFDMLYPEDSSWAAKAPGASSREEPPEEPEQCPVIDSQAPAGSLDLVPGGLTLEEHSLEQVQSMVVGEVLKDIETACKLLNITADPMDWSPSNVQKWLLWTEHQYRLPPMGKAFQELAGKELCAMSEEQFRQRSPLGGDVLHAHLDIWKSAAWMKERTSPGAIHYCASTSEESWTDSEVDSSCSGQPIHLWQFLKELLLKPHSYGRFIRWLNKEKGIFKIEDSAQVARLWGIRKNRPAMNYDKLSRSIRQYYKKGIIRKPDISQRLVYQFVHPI
Conditions: protein: recombinant; tags: N-terminal GST; dsDNA, one strand shown. A digest of the protocol:
as §1

Another assay deals with T10, ETV7 (Homo sapiens, UniProt Q9Y603 1-341).
T10 sequence: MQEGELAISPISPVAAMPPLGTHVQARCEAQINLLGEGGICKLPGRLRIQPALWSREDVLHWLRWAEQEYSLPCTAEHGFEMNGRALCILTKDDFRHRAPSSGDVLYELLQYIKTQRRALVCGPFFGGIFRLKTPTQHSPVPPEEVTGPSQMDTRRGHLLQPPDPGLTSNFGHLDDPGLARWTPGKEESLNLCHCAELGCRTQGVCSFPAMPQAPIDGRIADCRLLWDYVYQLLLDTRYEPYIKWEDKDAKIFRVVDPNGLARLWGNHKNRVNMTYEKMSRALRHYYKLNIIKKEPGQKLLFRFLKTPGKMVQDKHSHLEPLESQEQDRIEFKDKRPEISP
To be noted: protein: recombinant; tags: N-terminal GST; dsDNA, one strand shown. Summed up: as §1

The next assay has as its target T11, ELF5 (Homo sapiens, UniProt Q9UKW6-2 1-255).
T11 sequence: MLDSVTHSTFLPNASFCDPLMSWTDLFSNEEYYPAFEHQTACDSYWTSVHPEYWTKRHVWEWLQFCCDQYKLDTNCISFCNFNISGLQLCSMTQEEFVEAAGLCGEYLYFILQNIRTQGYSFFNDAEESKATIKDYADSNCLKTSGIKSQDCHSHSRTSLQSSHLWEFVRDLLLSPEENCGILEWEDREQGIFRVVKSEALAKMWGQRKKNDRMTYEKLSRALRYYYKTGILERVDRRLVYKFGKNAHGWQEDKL
To be noted: protein: recombinant; tags: N-terminal GST; dsDNA, one strand shown. A digest of the protocol: as §1

Another assay concerns the target T12, ETV3 (Homo sapiens, UniProt P41162-2 1-143).
T12 sequence: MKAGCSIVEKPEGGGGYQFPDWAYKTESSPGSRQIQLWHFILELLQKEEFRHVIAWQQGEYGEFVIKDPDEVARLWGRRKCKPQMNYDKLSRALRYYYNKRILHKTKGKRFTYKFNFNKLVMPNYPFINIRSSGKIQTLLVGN
To be noted: protein: recombinant; tags: N-terminal GST; dsDNA, one strand shown. A digest of the protocol:
as §1

Chain of HSF1 (Q00613 whole entry): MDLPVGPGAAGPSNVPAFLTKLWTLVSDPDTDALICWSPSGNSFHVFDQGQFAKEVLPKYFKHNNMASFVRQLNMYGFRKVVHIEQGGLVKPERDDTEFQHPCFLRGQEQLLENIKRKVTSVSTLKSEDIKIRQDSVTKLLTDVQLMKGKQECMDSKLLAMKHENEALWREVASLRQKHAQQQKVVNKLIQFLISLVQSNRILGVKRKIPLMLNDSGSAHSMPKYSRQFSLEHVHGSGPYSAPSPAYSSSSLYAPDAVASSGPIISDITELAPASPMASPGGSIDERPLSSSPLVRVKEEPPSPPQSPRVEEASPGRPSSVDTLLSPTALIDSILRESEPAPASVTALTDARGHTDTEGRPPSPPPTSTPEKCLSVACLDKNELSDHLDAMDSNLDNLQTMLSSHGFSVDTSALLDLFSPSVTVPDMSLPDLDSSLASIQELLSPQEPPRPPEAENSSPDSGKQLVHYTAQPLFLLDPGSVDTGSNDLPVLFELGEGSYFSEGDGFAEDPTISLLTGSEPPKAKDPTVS
Chain of ETV5 (P41161 whole entry): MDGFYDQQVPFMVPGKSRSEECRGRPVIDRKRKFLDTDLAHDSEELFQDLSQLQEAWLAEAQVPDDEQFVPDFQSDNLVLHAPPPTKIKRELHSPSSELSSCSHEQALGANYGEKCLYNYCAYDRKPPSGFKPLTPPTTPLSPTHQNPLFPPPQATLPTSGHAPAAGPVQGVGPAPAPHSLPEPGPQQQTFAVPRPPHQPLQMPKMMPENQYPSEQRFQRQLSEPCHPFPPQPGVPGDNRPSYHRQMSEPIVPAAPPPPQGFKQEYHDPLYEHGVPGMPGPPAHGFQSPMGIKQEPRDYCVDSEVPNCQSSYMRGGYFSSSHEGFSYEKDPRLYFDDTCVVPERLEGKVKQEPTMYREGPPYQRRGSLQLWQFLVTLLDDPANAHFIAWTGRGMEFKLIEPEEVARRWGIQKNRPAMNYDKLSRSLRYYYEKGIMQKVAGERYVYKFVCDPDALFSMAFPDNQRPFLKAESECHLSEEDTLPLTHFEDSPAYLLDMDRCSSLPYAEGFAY
Chain of CRX (O43186 whole entry): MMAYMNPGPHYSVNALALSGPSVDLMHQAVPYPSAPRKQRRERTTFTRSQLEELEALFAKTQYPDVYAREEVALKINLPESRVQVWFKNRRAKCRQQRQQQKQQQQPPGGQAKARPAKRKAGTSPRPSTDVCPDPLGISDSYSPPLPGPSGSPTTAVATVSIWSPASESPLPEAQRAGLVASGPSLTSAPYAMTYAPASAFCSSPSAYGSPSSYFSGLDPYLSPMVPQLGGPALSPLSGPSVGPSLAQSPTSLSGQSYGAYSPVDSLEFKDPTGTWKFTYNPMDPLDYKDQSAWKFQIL
Chain of ELF4 (Q99607 whole entry): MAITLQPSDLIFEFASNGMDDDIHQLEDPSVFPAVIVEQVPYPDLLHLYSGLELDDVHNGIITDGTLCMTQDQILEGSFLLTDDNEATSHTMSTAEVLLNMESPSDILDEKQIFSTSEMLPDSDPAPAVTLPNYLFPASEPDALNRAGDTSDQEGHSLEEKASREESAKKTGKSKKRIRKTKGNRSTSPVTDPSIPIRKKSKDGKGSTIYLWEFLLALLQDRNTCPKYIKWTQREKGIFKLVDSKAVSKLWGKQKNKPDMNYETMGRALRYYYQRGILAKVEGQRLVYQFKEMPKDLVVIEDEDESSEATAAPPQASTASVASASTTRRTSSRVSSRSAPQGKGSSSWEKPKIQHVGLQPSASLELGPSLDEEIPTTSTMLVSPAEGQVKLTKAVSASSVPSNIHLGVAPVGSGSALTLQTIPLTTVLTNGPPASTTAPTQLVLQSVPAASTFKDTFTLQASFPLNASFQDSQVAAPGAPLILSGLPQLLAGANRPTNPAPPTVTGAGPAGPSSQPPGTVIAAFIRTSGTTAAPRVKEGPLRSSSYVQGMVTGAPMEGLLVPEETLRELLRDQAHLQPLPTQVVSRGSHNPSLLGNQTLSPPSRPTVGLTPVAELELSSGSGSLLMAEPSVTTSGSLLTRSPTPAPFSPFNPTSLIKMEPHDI
Chain of ETV1 (P50549 whole entry): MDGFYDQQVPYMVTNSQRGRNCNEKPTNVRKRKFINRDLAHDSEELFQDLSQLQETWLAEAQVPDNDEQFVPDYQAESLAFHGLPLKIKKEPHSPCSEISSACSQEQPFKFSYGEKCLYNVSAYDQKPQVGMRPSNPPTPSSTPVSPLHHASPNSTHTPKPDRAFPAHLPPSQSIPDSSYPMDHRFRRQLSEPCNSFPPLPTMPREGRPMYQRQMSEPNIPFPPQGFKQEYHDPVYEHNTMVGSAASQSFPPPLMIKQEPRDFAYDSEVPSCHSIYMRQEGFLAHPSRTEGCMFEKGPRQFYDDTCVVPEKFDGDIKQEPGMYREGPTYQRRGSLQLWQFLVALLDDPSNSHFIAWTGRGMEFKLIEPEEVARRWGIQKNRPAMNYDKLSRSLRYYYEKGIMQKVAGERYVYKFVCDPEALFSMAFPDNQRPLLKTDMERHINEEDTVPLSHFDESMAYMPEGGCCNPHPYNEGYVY

As for CTAACC, the binding signal was 1.16 fold enrichment (6-mer frequency, TF over GST control) in the assay with FEV; 1.19 fold enrichment (6-mer frequency, TF over GST control) in the assay with ETV5; 1.05 fold enrichment (6-mer frequency, TF over GST control) in the assay with HSF1; 1.08 fold enrichment (6-mer frequency, TF over GST control) with SPIC; 1.2 fold enrichment (6-mer frequency, TF over GST control) in the assay with ELF4; 1 fold enrichment (6-mer frequency, TF over GST control) with ELK4. For the same sequence, the binding signal with ETV2 was 1.11 fold enrichment (6-mer frequency, TF over GST control); with ELF3, 1.27 fold enrichment (6-mer frequency, TF over GST control); with CRX, 1.09 fold enrichment (6-mer frequency, TF over GST control); with ETV1, 1.16 fold enrichment (6-mer frequency, TF over GST control); with ERF it was 1.17 fold enrichment (6-mer frequency, TF over GST control); in the assay with ETV3L, 1.2 fold enrichment (6-mer frequency, TF over GST control). Besides, the binding signal in the assay with ETS2 is 1.15 fold enrichment (6-mer frequency, TF over GST control); in the assay with SPDEF, 1.09 fold enrichment (6-mer frequency, TF over GST control); with ETV7, 1.04 fold enrichment (6-mer frequency, TF over GST control); in the assay with ELF5 it was 1.14 fold enrichment (6-mer frequency, TF over GST control); in the assay with ETV3, 1.16 fold enrichment (6-mer frequency, TF over GST control).

The values are drawn from publication PMC7862700, “An all-to-all approach to the identification of sequence-specific readers for epigenetic DNA modifications on cytosine”.
